Assay results from PubChem BioAssay AID2766 (Sanford-Burnham Center for Chemical Genomics, 2010).
The list shows a part of the results. A number with no mark means an inactive call. Calls of active or inactive are those of the source. Cut-off read from the data, not from the text of the source: active = inhibition above about 50%; inactive = the rest.

biological target: Apelin receptor (Homo sapiens) (UniProt P35414); assay: apelin receptor inhibitors, beta-arrestin readout – cell-based, luminescence, single concentration, uHTS hits, confirmation (AID 2766); settings: APJ beta-arrestin recruitment, antagonist mode, at 20 µM, active compounds read high
Sequence (P35414 whole entry, looked up): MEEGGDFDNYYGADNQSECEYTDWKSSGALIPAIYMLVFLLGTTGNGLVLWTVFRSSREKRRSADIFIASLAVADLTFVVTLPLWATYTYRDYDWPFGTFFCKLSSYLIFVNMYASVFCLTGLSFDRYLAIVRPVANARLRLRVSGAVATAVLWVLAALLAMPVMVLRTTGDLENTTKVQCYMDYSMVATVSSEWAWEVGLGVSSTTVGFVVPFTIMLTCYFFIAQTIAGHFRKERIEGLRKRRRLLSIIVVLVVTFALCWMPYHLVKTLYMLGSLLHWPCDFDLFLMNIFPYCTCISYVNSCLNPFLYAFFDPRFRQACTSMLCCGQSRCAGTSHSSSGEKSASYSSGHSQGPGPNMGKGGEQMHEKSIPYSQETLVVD

Structure (SMILES)	inhibition
Oc1ccc(N=Nc2nccs2)c(O)c1	79.8% (active)
O=C(CCc1nc2ccccc2c(=O)[nH]1)OCC(=O)c1cccc(Cl)c1	37.2%
O=c1ccc2c(-c3ccccc3S(=O)(=O)O)c3ccc(O)c(O)c3oc-2c1O	69.9% (active)
O=C1Nc2ccc([N+](=O)[O-])cc2C1=Nc1cccc(CO)c1	72.5% (active)
O=C(CSc1cccc2cccnc12)N/N=C/c1cccnc1	43.5%
COc1cc(/C=C(\C#N)c2nc3c(s2)CC(C)CC3)ccc1O (centres undefined)	44.7%
CC(CN1CCOCC1)OC(=O)c1ccc(C(C)(C)C)cc1 (centres undefined)	26.5%
Cc1cccc2cc3c(N)c(C(=O)N4CCCc5ccccc54)sc3nc12	47.9%
O=[N+]([O-])c1cc(Cl)cc(/C=N/NC(=S)Nc2cc(S(=O)(=O)N3CCOCC3)ccc2Cl)c1O	62.4% (active)
S=C(NNC(=S)NC1CC2CCC1C2)NC1CC2C=CC1C2 (centres undefined)	49.1%
COc1cc(/C=N\NC(=O)CNC(=O)c2cccc([N+](=O)[O-])c2)ccc1O	2.71%
O=C1Nc2ccc(Br)cc2/C1=N/N=C/C1=C(N2CCOCC2)C(=C\c2ccccc2)/CC1	75.1% (active)
COc1ccc(NC(=O)/C(Cl)=C(/Cl)S(=O)Cc2ccc(C)cc2)cn1 (centres undefined)	106% (active)
Cc1cc(/C=N/Nc2ccc([N+](=O)[O-])cn2)c(C)n1-c1cccc(C(=O)O)c1	75.3% (active)
CCc1ccc2c(c1)C1(NN=C(c3ccccc3)S1)C(=O)N2 (centres undefined)	42.9%
CC(C)OC(=O)CN1C(=O)C(=O)c2ccccc21	158% (active)
O=C(CCl)NNc1cccc(Cl)n1	145% (active)

Structure (SMILES)	inhibition
CC(=O)Nc1ccc(NC(=O)c2sc3nc4c(c(-c5ccc(C)cc5)c3c2N)CCC4)cc1	5.53%
Cc1cccc(-n2c(O)c(C=Nc3ccccc3N)c(=O)[nH]c2=O)c1	8.93%
CSCCC(NC(=O)COc1ccccc1)C(=O)OCC(=O)c1cc2ccccc2o1 (centres undefined)	87.8% (active)
CC(=O)C1=C(O)C(=O)N(c2ccc(S(N)(=O)=O)cc2)C1c1ccccc1F (centres undefined)	43.9%
COc1cc(NS(=O)(=O)c2ccc3ccccc3c2)c2ncccc2c1	-7.35%
CC(=O)/C(=N\Nc1ccc(Cl)cc1Cl)Sc1cccc2cccnc12	78% (active)
COc1cc(/C=C2/SC(=S)N(Cc3ccccc3)C2=O)cc(OC)c1O	94.7% (active)
CC1CC2=C(CC1/C=N/NC(N)=S)C(C)(C)CCC2 (centres undefined)	103% (active)
O=[N+]([O-])c1ccccc1S(=O)(=O)Nc1cccc2cccnc12	4.57%
COC(=O)c1ccc(NCC(=O)c2ccccc2)cc1	63.5% (active)
O=[N+]([O-])c1c(NCCO)cc(Sc2nc3ccccc3s2)c2nonc12	105% (active)
CN(C)S(=O)(=O)c1cccc(NC(=S)N/N=C/C(=O)c2ccccc2)c1	52.4% (active)
COc1cccc2sc(Nc3nc(C)c(C(C)=O)s3)nc12	94% (active)
COc1ccc(CS(=O)/C(Cl)=C(/Cl)C(=O)Nc2ccc(OC)nc2)cc1 (centres undefined)	100% (active)
CCOC(=O)c1cnc(Nc2nc3ccccc3o2)nc1CSC(=S)N1CCCCC1	-22.6%
Cc1csc(NC(=S)Nc2cccc(Cl)c2)n1	55.8% (active)
CN1/C(=c2/s/c(=C3/C(=O)N(c4ccccc4)NC3=Nc3ccccc3)n(C)c2=O)C(C)(C)c2ccccc21	55.3% (active)
